Assay outcomes: PubChem, several laboratories
In the library only some 0.85% were active in any assay of this set; here they are far more common.
ZTA DNA inh: counter-screen for EBNA-1 inhibitors: inhibitors of Epstein-Barr virus ZTA; P03206; ZTA-DNA binding, fluorescence polarization; inhibition, % at 11 µM; 0.15% of 320,000 active; AID 2234; in the data active means inhibition above about 33%
Keap1 Nrf2 FP: Keap1-Nrf2 (human) interaction inhibition. Keap1 Kelch-Nrf2 peptide fluorescence polarization, 1536-well. inhibition, % at 9.4 µM. 0.15% of 340,000 active; in the data active means inhibition above about 12%;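 further: human Keap1 Kelch domain with fluorescein labeled Nrf2 9mer peptide probe; 0% = neutral control wells and 100% = peptide positive control; higher means more block of Keap1 binding to Nrf2 peptide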
Target sequence (Q14145 whole entry, looked up, the tested form may be a part): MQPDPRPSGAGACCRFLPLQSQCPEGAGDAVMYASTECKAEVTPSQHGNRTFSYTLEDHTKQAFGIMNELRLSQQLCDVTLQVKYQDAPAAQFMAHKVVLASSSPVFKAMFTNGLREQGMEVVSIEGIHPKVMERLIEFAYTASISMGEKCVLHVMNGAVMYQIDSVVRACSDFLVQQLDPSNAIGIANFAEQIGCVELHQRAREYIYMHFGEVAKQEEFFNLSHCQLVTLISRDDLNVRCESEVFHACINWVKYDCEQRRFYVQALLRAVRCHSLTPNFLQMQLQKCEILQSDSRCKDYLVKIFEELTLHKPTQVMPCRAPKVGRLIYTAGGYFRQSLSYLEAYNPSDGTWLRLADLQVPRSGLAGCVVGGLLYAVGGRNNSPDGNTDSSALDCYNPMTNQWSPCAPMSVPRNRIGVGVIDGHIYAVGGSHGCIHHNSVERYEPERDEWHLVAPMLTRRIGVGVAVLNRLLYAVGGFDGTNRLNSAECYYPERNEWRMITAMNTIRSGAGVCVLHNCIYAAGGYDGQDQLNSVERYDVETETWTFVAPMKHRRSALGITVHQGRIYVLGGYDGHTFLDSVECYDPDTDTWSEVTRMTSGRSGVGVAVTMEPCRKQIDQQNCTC
EBNA-1 inhibitor: blocks EBNA-1 binding to DNA; inhibition, % at 14.8 µM; 0.34% of 300,000 active; EBNA-1 DNA binding, fluorescence polarization; in the data active means inhibition above about 28%
eLon inh: inhibitors of E. coli Lon protease. purified E. coli Lon protease, fluorescence polarization. P0A9M0. 0.42% of 360,000 active. inhibition, % at 7.94 µM; in the data active means inhibition above about 13%, passing the limit was not always enough;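 further: 0% = enzyme with probe and DMSO and 100% = no enzyme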
C-LANA FP: inhibitors of KSHV LANA C-terminal domain DNA binding | MBP-C-LANA/FAM-LBS DNA binding, fluorescence polarization | inhibition, % at 9 µM | 0.078% of 340,000 active;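 active means highest replicate inhibition at or above 60% at 9 µM, even if other replicates fall short; inactive means all replicates below 60% inhibition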;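 further: 0% = neutral control wells and 100% = 4 µM acridine orange control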
EBNA-1 inh conf: EBNA-1 (EBV) inhibition, confirmation | inhibition, % at 14.8 µM | 35% of 830 active | AID 2292 | shares compounds with EBNA-1 inhibitor | Recombinant EBNA-1 DBD, Cy5-DNA fluorescence polarization;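 active means mean inhibition across replicates above a set limit taken from the earlier primary screen, cut at about 28% in these data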;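 further: plate controls were EBNA-1 protein with DMSO for no effect and wells lacking EBNA-1 for full effect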
ZTA counter trip: counter-screen for EBNA-1 inhibitors: Epstein-Barr virus ZTA inhibitors, triplicate; shares compounds with EBNA-1 inhibitor; 830 tested, under 10 active; inhibition, % at 11.1 µM; AID 2328; Zta-ZRE DNA binding, Cy5 fluorescence polarization;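 active means mean inhibition over triplicates above a set limit taken from the primary EBNA-1 screen, cut at about 37% in these data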;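 further: purified full length Zta protein with Cy5 labeled ZRE DNA probe; 0% = Zta with DMSO and 100% = wells lacking Zta protein; inhibitors lower polarization by freeing the labeled DNA probe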
Numbers without * were called inactive; . = no result given; + = active, no number.

SMILES | ZTA DNA inh | Keap1 Nrf2 FP | EBNA-1 inhibitor | eLon inh | C-LANA FP | EBNA-1 inh conf | ZTA counter trip
CC(OC(=O)c1c2c(nc3ccccc13)/C(=C\c1ccc3c(c1)OCO3)CCC2)C(=O)Nc1ccc(S(N)(=O)=O)cc1 (centres undefined) | . | -3 | . | 77* | 10 | . | .
O=C(N/C(=C\c1cccnc1)c1nc2ccccc2[nH]1)c1cccc(Br)c1 | 24 | -5 | 7 | 13 | -1 | . | .
CCOC(=O)c1ccc(NC(=O)c2cccc(S(=O)(=O)N3c4ccccc4CC3C)c2)s1 (centres undefined) | -13 | -4 | 40* | 0 | 1 | 10 | -1
Cc1csc2ncnc(NNC(=O)c3ccc(Cl)cc3)c12 | -23 | -3 | 5 | 0 | 0 | . | .
CCCN(C(=O)CSCc1ccc(Cl)cc1)c1c(N)n(Cc2ccccc2)c(=O)[nH]c1=O | 1 | 4 | -1 | -7 | -2 | . | .
Cn1c2ccccc2c2cnn(CC(=O)Nc3ccccc3Br)c(=O)c21 | 7 | 1 | 32* | -2 | 0 | 11 | -2
Cc1ccc(S(=O)(=O)N(C)C)cc1NC(=O)CCNC(=O)c1ccco1 | -8 | -4 | -12 | 6 | -2 | . | .
O=C(COc1ccc2ccccc2c1)NNC(=O)Cc1ccccc1 | 6 | 1 | 28* | -5 | 0 | 35* | 11
O=C(c1ccc2c(c1)C(=O)N(CCCO)C2=O)c1ccc2c(c1)C(=O)N(CCCO)C2=O | -13 | 2 | -11 | 4 | 1 | . | .
O=C(Nc1ccccc1C(=O)NCCc1ccc(O)cc1)c1ccco1 | -9 | -3 | -4 | -5 | 1 | . | .
O=C(O)c1ccc(Cn2cnc3scc(-c4ccccc4)c3c2=O)cc1 | 11 | -6 | 12 | -7 | -1 | . | .
OC(c1ccc(Cl)c(F)c1)c1ncc(-c2cccc(F)c2)[nH]1 (centres undefined) | . | . | . | 9 | . | . | .
CCCCCNC(=O)C1CCC(Cn2c(=S)[nH]c3ccccc3c2=O)CC1 (centres undefined) | -3 | 4 | 44* | -4 | -3 | 21 | 3
CC(C)NC(=O)C1(C)CCN1Cc1cccc(C#N)c1 (centres undefined) | . | . | . | -8 | . | . | .
O=[N+]([O-])c1cc(C(F)(F)F)ccc1NC1CCN(Cc2ccccc2)C1 (centres undefined) | 2 | -2 | 2 | -2 | 0 | . | .
CCOc1ccc(NC(=O)CCC(=O)N/N=C/c2ccc3c(c2)OCO3)cc1 | 2 | 4 | 35* | -1 | 1 | 18 | 2
CO/N=C(/c1nonc1N)N1CCN(c2ccc([N+](=O)[O-])cc2)CC1 | -3 | -5 | 33* | -1 | -1 | 7 | 1
CCN1CCN(Cc2ccc(NC(=O)c3cc(NC(=O)c4ccno4)cc(OC)c3)cc2C(F)(F)F)CC1 | 1 | -1 | 11 | -9 | 1 | . | .
CN(C)c1ccc(N2CN=C3SCC(=O)N3C2)cc1 | + | -6 | + | -11 | 3 | . | .
Cc1cccc(OCCC(=O)NNC(=O)c2ccoc2C)c1 | 1 | -6 | . | 3 | -1 | . | .
O=C(N/N=C\c1ccc(CNS(=O)(=O)c2ccc(Cl)cc2)o1)C(=O)Nc1ccc(Oc2ccccc2)cc1 | 7 | 2 | 29* | -10 | -1 | 30* | -1
CCOC(=O)CN(C(=O)CSc1nnc2c(n1)[nH]c1ccccc12)c1ccccc1 | 4 | 0 | 40* | -11 | -2 | -6 | -6
CCN(CC(=O)Nc1ccccc1OC)C(=O)c1cc(-c2ccccc2)nn1-c1ccccc1 | 2 | -4 | 45* | -9 | 1 | -6 | -11
CN(C)c1ccc(/C=C(\C#N)C(=O)NCc2ccco2)cc1 | 24 | . | 44* | . | . | 69* | -5
C[C@H]1c2cccc(O)c2C(O)=C2C(=O)C3(O)C(O)=C(C(N)=O)C(=O)[C@@H](N(C)C)[C@@H]3[C@@H](O)[C@@H]21 (some centres undefined) | -10 | 3 | 5 | -10 | 0 | . | .
SMILES | ZTA DNA inh | Keap1 Nrf2 FP | EBNA-1 inhibitor | eLon inh | C-LANA FP | EBNA-1 inh conf | ZTA counter trip
O=C(NC1CCCCCC1)c1cc(S(=O)(=O)N2CCCCC2)ccc1N1CCOCC1 | 11 | 1 | -4 | -4 | 0 | . | .
COc1ccccc1Nc1nnc(SCC(=O)Nc2cc(C)on2)s1 | -3 | -3 | 35* | 10 | 1 | 21 | 4
O=C(CN1CCN(c2ccc(F)cc2)CC1)N(C1CCCC1)C1CCS(=O)(=O)C1 (centres undefined) | 9 | 1 | . | -12 | 1 | . | .
O=C(COC(=O)Cc1ccc(F)cc1)NC1CCCC1 | -3 | 2 | -13 | -11 | 1 | . | .
CC(=O)c1cccc(NC(=S)N2CCN(CCN3C(=O)c4cccc5cccc(c45)C3=O)CC2)c1 | -3 | -2 | 34* | -17 | 2 | 19 | -15
COc1cc(NC(=O)CSc2nc3ccccc3cc2C)c(C(=O)O)cc1OC | 9 | -4 | -2 | -19 | 1 | . | .
COc1cc2cc(CCCOC(=O)c3ccc(C(F)(F)F)cc3)oc(=O)c2cc1OC | 9 | -5 | . | 7 | 2 | . | .
O=C(NC(=S)Nc1ccc(NC(=O)c2cccs2)cc1)c1ccco1 | 0 | -3 | 8 | 1 | 5 | . | .
COc1ccccc1N1CCN(c2ccc([N+](=O)[O-])cc2Cl)CC1 | 2 | -3 | 38* | 3 | -1 | -13 | -2
CCOc1ccc(NC(=O)c2ccc(NC(=S)NC3CC3)cc2)cc1 | 17 | -5 | 38* | 5 | 1 | 28* | -5
CCOc1ccc2nc(NCCNC(=O)Nc3ccccc3)c(C#N)cc2c1 | 4 | 2 | 34* | -11 | 0 | 18 | -13
Cc1ccc(-c2csc(NC(=O)COC(=O)c3cccc(S(=O)(=O)N4CCOCC4)c3)n2)cc1 | -6 | . | 98* | . | . | -3 | 0
CN(C)Cc1csc(NC(=O)Nc2ccccc2-c2ccccc2)n1 | . | . | . | -15 | . | . | .
CC1(C)CC(=O)C2=C(C1)Nc1ccccc1NC2c1ccc(F)c(F)c1 (centres undefined) | 1 | -1 | 10 | 5 | -1 | . | .
Cc1c(C(=O)N2CCN(c3ccccc3)CC2)oc2c(F)cccc12 | 6 | -2 | 6 | -2 | 0 | . | .
O=C(COC(=O)c1cc(Cl)ccc1Cl)Nc1ccc2[nH]c(=O)[nH]c2c1 | -7 | 0 | 85* | -1 | -1 | 28* | 3
COCCNc1oc(/C=C/c2ccccc2)nc1C#N | -10 | -5 | 4 | 11 | 0 | . | .
Cc1c2ccccc2nc2ccccc12 | 14 | -1 | -2 | -9 | 2 | . | .
COc1ccc2nc(NC(=O)CSc3nnc(N)s3)sc2c1 | 5 | -3 | 37* | 0 | 0 | . | .
NC(=O)C1CCN(c2ccc3c(c2)S(=O)(=O)c2ccccc2C3=O)CC1 | 8 | 0 | 5 | -58 | 5 | . | .
